Experimental data taken from the supplement of paper PMC6555819.

Experiments:
Assay in all cases: PBM binding z-score (relative to random genomic background probes); higher = stronger binding; sequences stand for … in GC…GCGATTGACAGCGTAGAATGAAGG
[1] = test system: FXR:RXRa (NR concentration 270 nM, RXRa partner concentration 90 nM)
How it was run: (§1)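 Random background probes are the reference for binding z-scores. These scores derive from regression-normalized fluorescence on custom Agilent 4×180K protein-binding microarrays incubated 1 h with ligand-free nuclear receptor dimers. Binding was detected with antibodies against each partner (one per run).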

[2] = test system: LXRa:RXRa (NR concentration 270 nM, RXRa partner concentration 90 nM)
How it was run: as §1

[3] = test system: LXRa homodimer (NR concentration 270 nM)
How it was run: as §1

[4] = test system: LXRb:RXRa (NR concentration 270 nM, RXRa partner concentration 90 nM)
How it was run: as §1

[5] = test system: LXRb homodimer (NR concentration 270 nM)
How it was run: as §1

[6] = test system: PPARa:RXRa (NR concentration 270 nM, RXRa partner concentration 90 nM)
How it was run: as §1

[7] = test system: PPARg:RXRa (NR concentration 180 nM, RXRa partner concentration 90 nM)
How it was run: as §1

[8] = test system: PPARg:RXRa 270nM:90nM, anti-RXR (NR concentration 270 nM, RXRa partner concentration 90 nM)
How it was run: as §1

[9] = test system: PPARg:RXRa 30nM:10nM, anti-RXR (NR concentration 30 nM, RXRa partner concentration 10 nM)
How it was run: as §1

[10] = test system: PPARg:RXRa 90nM:30nM, anti-RXR (NR concentration 90 nM, RXRa partner concentration 30 nM)
How it was run: as §1

Sequence	PBM binding z-score [1]	PBM binding z-score [2]	PBM binding z-score [3]	PBM binding z-score [4]	PBM binding z-score [5]	PBM binding z-score [6]	PBM binding z-score [7]	PBM binding z-score [8]	PBM binding z-score [9]	PBM binding z-score [10]
ACTATTAGTTGCCTTAGGGCAACCGATACGACGC	0.218	0.346	0.285	0.202	0.935	0.287	0.672	0.279	0.294	0.358
CTACCAACGTGAACAAGGTCGTTGATTACTATTC	0.409	0.657	0.667	1.48	0.184	1.22	0.42	0.167	-0.0638	0.0634
TGAATGAGGTTAATGATCAGGGAACGTGGCGTCG	1.4	1.33	-0.115	0.692	0.285	2.39	1.58	1.84	0.601	1.17
CGTACTGGGCCAAAGGTCATTGATTCCAATGCTC	4.8	5.21	4.25	5.04	0.838	6.66	12.7	10.7	10.2	12.9
GCATATAGGTAATACAAGGTGTAAGTCCGATTGT	0.0456	-0.21	-0.0292	-0.487	-0.137	0.159	0.975	0.539	0.405	0.179
CCGAGTAGGATATGGGGCATTCAGGCAACGGTGA	-0.328	-0.279	-0.104	-0.307	-0.496	1.11	1.26	2.01	0.579	1.45
TCATATAGGTAAACAAGTGAAAGTCCGTAAGTTA	1.87	1.33	0.256	1.17	0.297	1.58	1.4	2.55	4.08	2.98
TCTAGCAGGCCAGAGGGTCTCTCAAGAGGTACGG	-1.4	-0.676	-0.763	-0.66	-1.71	-0.298	0.13	0.975	1.38	1.06
ATATGTAGGTTTTCGGGTCATTCAGTTTGCGCAT	3.26	2.94	1.41	3.14	1.57	4.19	3.95	4.14	1.9	3.5
GCAGACAGGTGAAACGCAGGTAGCTCAGGGTGGC	-0.298	-0.318	-0.974	-0.61	-1.08	0.412	0.213	-0.178	-0.645	-0.382
CCGACTGGGGCAAAGGTTACAATACTCAGTACGA	1.77	1.65	0.0321	2.42	-0.618	5.62	12.1	9.57	11.1	11.3
ACTAGCAGGCCAACGGTCACTCAAGATTAGTCCG	-0.155	-0.0207	0.0255	-0.508	-0.572	1.37	2.56	3.92	2.08	3.72
ATCGAAAGGTCGTGAGGTGAGTATCCAGAAAGGC	5.07	4.11	0.195	3.04	0.388	4.97	4.11	4.31	1.14	2.9
CGAACGAGTGCATGAGTTGATAGCAAATGCCGAT	-0.259	-0.143	-0.369	-0.0215	-0.861	0.127	0.68	0.262	-0.00177	-0.142
TCATATAGGTAAATGCTAGCTGAAAGTCCGATCT	0.654	0.665	-0.000947	0.713	-0.112	1.04	0.413	1.96	3.71	2.81
CAGCCTAGGTCAGGGCCAGTAGAGGAGGAACGTT	1.51	0.675	-0.538	0.358	-1.25	1.97	0.595	0.833	-0.754	0.0745
CGTTACGGGTCACTCCAGGTTATAGCATCGGAGT	4.94	7.62	1.6	5.34	-0.0358	4.67	3.44	4.08	1.42	2.69
TTACCAATGTGAAGGTCGTTGATCCCTCTGTAGA	1.87	2.22	0.434	1.74	0.0606	1.3	-0.039	1.1	1.12	0.829
CCTACTGGGACATCAGGTCATTGATATCAACGTT	1.42	1.88	2.8	2.06	0.52	2.67	2.46	3.36	1.61	3.06
CCAACTGGGCCATCAGGTCATTGATATCAACGTT	1.54	0.836	0.987	1.56	-0.441	2.73	2.9	3.63	1.38	3.04
ATCGTAAGGTCGAAGGTGAGTATACCCACCCGAA	2.6	1.9	-0.314	1.71	0.36	3.41	3.62	3.7	1.42	3.36
CACGAAAGGTCGGTTGAGGTGAGTATACGGATAA	2.53	2.25	0.0219	1.7	0.387	3	0.823	1.36	0.246	0.906
ATCTCTAGGTAAGACTTAGTTCAGTGAAGAACGC	0.399	0.643	0.399	0.303	0.796	0.394	0.205	0.542	0.399	0.438
TCTTGTAGATCAGCAGGTTAAGAATGCTGGCCAA	-0.0205	0.0347	-0.38	0.151	-0.573	0.607	-0.224	1.26	2.68	2.04

Sequence	PBM binding z-score [1]	PBM binding z-score [2]	PBM binding z-score [3]	PBM binding z-score [4]	PBM binding z-score [5]	PBM binding z-score [6]	PBM binding z-score [7]	PBM binding z-score [8]	PBM binding z-score [9]	PBM binding z-score [10]
ACTAGCAGGCCAAGCGTCACTCAAGATTAGTCCG	-0.5	-0.376	-0.471	-0.815	-0.983	0.102	1.12	1.84	0.377	1.73
CTCGAAAGGTCGTGCTAAGGTGAGTATACCAAAC	5.5	4.12	0.337	3.46	0.12	5.03	3.4	4.54	1.67	3.46
CAAACTAGGTCACAGAGGTCAAAGTACGTGCGTA	7.52	6.76	7.47	6.46	2.46	6.64	10.3	8.39	6.94	8.5
CCAGACAGGCGAGAAGGTAACTCAGCCTCGATTA	-0.951	-0.595	-0.499	-0.97	-1.31	-0.764	-0.0182	-0.949	-0.723	-0.947
TCGAGTAGGTTAGTCGGGGCATTCAGCCAACATA	-0.132	-0.201	-0.628	0.294	-0.855	0.44	-0.224	0.553	0.435	0.377
CCTTCTGGGCCAAGGTCATTGATCAGTCAAAGCA	2.83	2.99	0.639	2.84	-0.27	3.75	3.12	4.15	1.37	3.57
GCTAGCAGGCCATTTGGGTCACTCATTGACGGGC	0.033	-0.0107	-0.528	-0.128	-0.903	1	0.357	0.27	-0.512	-0.18
ACAGACAGGTGGGTGAAGGTAACTCAGCTGGACG	0.0751	-0.222	-0.335	-0.235	-0.295	0.238	0.861	0.585	-0.13	0.177
TTACTAAGGTGAGCTGAGGTCGTTGATCCAACTC	2.26	1.54	-0.344	1.04	-0.663	1.97	0.363	1.26	0.174	0.711
CCGACTGGGGCAGAAAGATTACCATACCATCCGG	-0.557	-0.807	-0.423	-0.639	-1	-0.291	0.958	-0.112	-0.469	-0.456
CCGACTGGGGCATAAGGTTATCATAAGCCAGCCC	0.297	0.921	-0.134	0.498	-1.15	1.94	2.31	3.06	1.39	3.18
ACTATTAGTTGAGACGAGCGCAACCGATAGGTTG	-0.41	-0.534	-0.214	-0.638	-0.159	-0.642	0.477	-0.52	-0.422	-0.414
GGAACGAGGGCATACGAGTTGATAGCATGGCGAT	1.33	0.61	-0.418	-0.0696	-0.795	1.25	1.28	0.666	0.135	0.26
CCTAACGGGTCACTCCAGGTTATAGCATCGGAGT	3.94	7.24	1.46	4.81	0.101	3.5	2.32	2.54	0.338	1.43
CCTACTGGGTCATCAGGTCATTGATATCAACGTT	4.46	3.76	2.34	3.19	-0.201	4.86	7.61	6.52	4.45	5.99
ATCTCTAGGTATAAGTTCAGTGAATCCCGAGGAT	0.24	0.542	0.507	0.379	0.825	1.77	2.79	4.45	2.94	4.55
TCATATAGGTAAACAGGTGAAATTCCGTAAGTTA	1.25	1	0.35	1.2	-0.0512	2.32	2.75	3.22	4.19	3.8
CAGCCTAGGTCAGGGCCAGAATAGGAGGAACGTT	1.68	0.905	-0.589	0.734	-1.02	2.04	1.06	0.725	-0.241	0.0702
ACAGACAGGTGAGTCAAGGTAACTCAGCTGGACG	1.06	-0.203	-0.155	-0.37	-0.551	0.333	0.647	-0.164	-0.257	-0.347
TCTTGTAGATCAACAGGAGGTTAAGAATGATCGA	0.541	0.729	0.072	0.703	-0.4	1.41	0.296	1.52	2.59	2.06
CGTCAAAGTTTAAGGTAACGTAACAGAAAGCAGC	0.503	0.447	-0.218	0.466	-0.063	0.794	0.72	1.11	0.465	0.749
ATCTCTAGGTAAGACTCAGTTCAATGAAGAACGC	0.961	1.03	1.15	1.04	1.18	0.681	0.379	0.658	0.44	0.504
ATCTCTAGGTGAAGTTCAGTGAAAGATCGATAGA	0.465	0.465	0.0389	0.0201	0.118	1.88	1.57	1.74	0.453	1.35
TCTTGTAGATCAGCAGGTTGAGAAAGCTGGCCAA	0.242	0.0309	-0.346	-0.0211	-0.546	0.457	-0.781	1.1	2.58	1.75
